We go through 18 molecules from PubChem BioAssay.

A number with no mark means an inactive call. For part of these data: Results with a measured potency or affinity are listed apart. Activity calls are given as the source filed them. Unless noted, no rule for the calls is given here.

As usually defined, the inhibition is the relative decrease from the control value, in per cent.

Assay [1] is described as follows: antimalarial activity against Dd2 strain (AID 2302;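 active = growth inhibition above 50% at the single 2 µM test dose, taken to imply half-maximal potency below 2 µM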;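 also: 0% = DMSO untreated growth and 100% = chloroquine plus artemisinin killed control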). The conditions noted are these: P. falciparum Dd2 in RBCs, LDH growth readout, 72 h; at 2 µM; hits give high values.
Assay [2] in a line: human hepatoma cell viability loss – ATP luminescence, cytotoxicity control for P. falciparum antimalarial project, primary screen (AID 2303;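 active = inhibition above 50%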;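 also: 0% = DMSO wells and 100% = digitonin-killed cells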). The conditions noted are these: HepG2 viability, 24-48 h, at 10 µM, hits give high values.
For assay [3], the target named is L-lactate dehydrogenase (Plasmodium falciparum (isolate CDC / Honduras)) (UniProt Q27743). Nature of the assay: PfLDH activity inhibition – cell lysate, 3D7 strain, counter-screen for P. falciparum growth inhibition project (AID 2304).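 Also: 0% = vehicle and 100% = reference inhibitor.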 The conditions noted are these: P. falciparum 3D7 crude extract, LDH APAD/NBT absorbance; at 2 µM; hits give high values.
Sequence of L-lactate dehydrogenase (Plasmodium falciparum (isolate CDC / Honduras)) (Q27743 whole entry, looked up): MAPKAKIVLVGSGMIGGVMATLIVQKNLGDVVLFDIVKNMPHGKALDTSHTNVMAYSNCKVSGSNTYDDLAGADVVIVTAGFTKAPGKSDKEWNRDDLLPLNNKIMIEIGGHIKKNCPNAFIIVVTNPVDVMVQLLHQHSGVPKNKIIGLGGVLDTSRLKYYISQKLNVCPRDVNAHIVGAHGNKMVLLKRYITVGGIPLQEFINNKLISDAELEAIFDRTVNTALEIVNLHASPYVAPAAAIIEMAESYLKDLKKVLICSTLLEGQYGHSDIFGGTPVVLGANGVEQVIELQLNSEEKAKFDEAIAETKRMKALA
Assay [4] in a line: inhibition of 3D7 malaria parasite growth – strain 3D7 (AID 2306).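 Also: 0% = DMSO wells and 100% = chloroquine plus artemisinin control wells.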 The conditions noted are these: P. falciparum 3D7 erythrocytic growth, LDH absorbance, 72 h; at 2 µM; hits give high values.
Assay [5] concerns the target Calcium-dependent protein kinase 1 (Plasmodium falciparum (isolate 3D7)) (UniProt P62344). Nature of the assay: PfCDPK1 kinase inhibitors, biochemical, TCAMS library (AID 1159585; cut-off not given, nearly all actives have IC50 up to about 0.98 µM;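 also: inhibitors leave more ATP so luminescence rises with inhibition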). The conditions noted are these: recombinant PfCDPK1, Kinase-Glo ATP depletion luminescence. In general terms: Kinase-Glo reads ATP consumption through a luciferase reaction.
Assay [6] concerns the target Plasmodium falciparum protein kinase 6 (PK6, PF3D7_1337100) (UniProt Q8IDW1). Nature of the assay: PfPK6 kinase inhibitors, biochemical, TCAMS library (AID 1159586). The settings on record: recombinant PfPK6, Kinase-Glo ATP depletion luminescence.
For assay [7], the target named is Protein kinase 7 (PK7), Plasmodium falciparum 3D7 (PF3D7_0213400) (UniProt Q7YTF7). Description: inhibition of Plasmodium PK7 catalytic activity – biochemical, TCAMS antimalarial set, Kinase-Glo luminescence (AID 1159587). The settings on record: recombinant PfPK7, Kinase-Glo ATP depletion luminescence.
Sequence of Protein kinase 7 (PK7), Plasmodium falciparum 3D7 (PF3D7_0213400) (Q7YTF7 1-343): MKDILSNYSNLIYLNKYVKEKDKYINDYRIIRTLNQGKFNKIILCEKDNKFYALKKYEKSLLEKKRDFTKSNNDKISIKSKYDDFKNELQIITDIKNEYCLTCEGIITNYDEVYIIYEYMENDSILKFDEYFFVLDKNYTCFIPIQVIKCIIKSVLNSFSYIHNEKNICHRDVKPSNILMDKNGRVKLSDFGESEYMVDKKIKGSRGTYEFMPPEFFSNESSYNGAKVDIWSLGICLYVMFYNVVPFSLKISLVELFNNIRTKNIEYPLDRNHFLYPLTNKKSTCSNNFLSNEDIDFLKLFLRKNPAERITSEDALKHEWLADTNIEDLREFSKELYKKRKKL
In assay [8] the target is Calcium-dependent protein kinase 4 (Plasmodium falciparum (isolate 3D7)) (UniProt Q8IBS5). Description: PfCDPK4 kinase inhibitors, biochemical, TCAMS library (AID 1159588; cut-off not given, nearly all actives have IC50 up to about 0.91 µM). The conditions noted are these: recombinant PfCDPK4, Kinase-Glo ATP depletion luminescence.
Sequence of Calcium-dependent protein kinase 4 (Plasmodium falciparum (isolate 3D7)) (Q8IBS5 whole entry, looked up): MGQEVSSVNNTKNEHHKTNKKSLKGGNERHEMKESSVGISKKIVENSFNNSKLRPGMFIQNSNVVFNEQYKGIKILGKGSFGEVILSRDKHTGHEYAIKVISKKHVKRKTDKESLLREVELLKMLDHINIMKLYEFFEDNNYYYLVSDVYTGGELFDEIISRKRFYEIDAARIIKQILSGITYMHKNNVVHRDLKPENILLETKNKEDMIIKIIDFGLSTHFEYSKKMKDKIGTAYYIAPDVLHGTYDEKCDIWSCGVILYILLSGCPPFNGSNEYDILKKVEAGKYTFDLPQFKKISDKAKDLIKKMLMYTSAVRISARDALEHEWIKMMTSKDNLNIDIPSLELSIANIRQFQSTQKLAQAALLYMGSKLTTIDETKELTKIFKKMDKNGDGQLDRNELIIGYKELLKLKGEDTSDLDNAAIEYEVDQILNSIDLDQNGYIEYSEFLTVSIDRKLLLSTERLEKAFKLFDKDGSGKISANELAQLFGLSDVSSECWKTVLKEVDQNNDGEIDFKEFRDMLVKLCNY

Sequence of Calcium-dependent protein kinase 1 (Plasmodium falciparum (isolate 3D7)) (P62344 whole entry, looked up): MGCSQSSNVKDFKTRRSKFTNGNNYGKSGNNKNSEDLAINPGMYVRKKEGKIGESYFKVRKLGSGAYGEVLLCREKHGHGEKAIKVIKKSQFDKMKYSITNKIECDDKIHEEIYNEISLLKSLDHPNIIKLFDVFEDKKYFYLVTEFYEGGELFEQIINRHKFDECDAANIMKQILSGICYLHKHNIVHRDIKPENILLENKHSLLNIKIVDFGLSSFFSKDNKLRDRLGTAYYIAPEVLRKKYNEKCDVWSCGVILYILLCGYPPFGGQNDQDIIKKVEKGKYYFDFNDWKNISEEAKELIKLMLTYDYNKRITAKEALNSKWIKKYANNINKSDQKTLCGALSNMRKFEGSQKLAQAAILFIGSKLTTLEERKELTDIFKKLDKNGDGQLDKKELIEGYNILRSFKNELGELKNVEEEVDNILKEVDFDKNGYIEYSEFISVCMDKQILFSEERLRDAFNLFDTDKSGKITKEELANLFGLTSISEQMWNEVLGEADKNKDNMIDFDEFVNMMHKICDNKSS
Sequence of Plasmodium falciparum protein kinase 6 (PK6, PF3D7_1337100) (Q8IDW1 1-305): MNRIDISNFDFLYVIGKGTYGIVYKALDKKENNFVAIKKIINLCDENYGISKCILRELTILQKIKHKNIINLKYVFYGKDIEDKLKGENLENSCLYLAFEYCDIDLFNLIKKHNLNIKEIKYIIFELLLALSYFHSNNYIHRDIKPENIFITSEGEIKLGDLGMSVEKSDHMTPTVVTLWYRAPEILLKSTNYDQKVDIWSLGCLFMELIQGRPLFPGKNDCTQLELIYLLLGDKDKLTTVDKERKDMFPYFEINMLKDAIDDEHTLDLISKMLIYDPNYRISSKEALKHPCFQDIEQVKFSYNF

Turning to `CC(C)(C)c1ccc(OCC(=O)NC2CCN(c3ccnc4cc(Cl)ccc34)C2)cc1` (centres undefined), the growth inhibition in assay [1] is 100% (active); in assay [4], 98% (active). The inhibition in assay [2] is 17%; in assay [3] it was -2%. Moreover, the result in assay [5], in assay [6], in assay [7] and in assay [8] was inactive.

Regarding `CCN(CC)Cc1cc(Nc2c3ccc(Cl)cc3nc3cccc(OC)c23)ccc1O`, the growth inhibition in assay [1] was 98% (active); in assay [4], 101% (active). For the same molecule, the inhibition was 8% in assay [2] and -3% in assay [3]. Besides, the outcome in assay [5], in assay [6], in assay [7] and in assay [8] was inactive.

Take `O=C(Cc1cnc[nH]1)Nc1cccc(-c2ccc(-c3nc4ccccc4[nH]3)cc2)c1`: the values for the growth inhibition in assay [1] and in assay [4] were 72% (active) and 99% (active), respectively. Moreover, the inhibition in assay [2] was 7%; in assay [3] it was -1%. The result in assay [5], in assay [6], in assay [7] and in assay [8] was inactive.

Regarding `CCOC(=O)c1c(C)n(-c2ccccc2)c2ccc(O)cc12`, the growth inhibition in assay [1] is 87% (active); in assay [4], 101% (active). Further, the inhibition in assay [2] is -7%; in assay [3], -4%. Further, the result in assay [5], in assay [6], in assay [7] and in assay [8] was inactive.

With `CCC(C)OC(=O)C1=C(C)NC2=C(C(=O)CC(c3ccc(OC)c(OC)c3)C2)C1c1cccc(O)c1` (centres undefined), the growth inhibition was 98% (active) in assay [1] and 100% (active) in assay [4]. The inhibition in assay [2] was -8%; in assay [3] it was 0%. Besides, the outcome in assay [5], in assay [6], in assay [7] and in assay [8] was inactive.

Regarding `CC(=O)Nc1ncc(C(=O)Nc2cccc(-c3cccc(-c4nc5ccc(C(F)(F)F)cc5[nH]4)c3)c2)s1`, the growth inhibition in assay [1] was 99% (active); in assay [4] it was 101% (active). Further, the inhibition in assay [2] is 76% (active); in assay [3], 3%. For the same molecule, the result in assay [5], in assay [6], in assay [7] and in assay [8] was inactive.

For `O=C(COc1cccc([N+](=O)[O-])c1)Nc1ccc(-c2nc3ccccc3[nH]2)cc1`, the results for the growth inhibition in assay [1] and in assay [4] were 5% and 99% (active), respectively. In addition, the results for the inhibition in assay [2] and in assay [3] were 12% and 7%, respectively. Further, the result in assay [5], in assay [6], in assay [7] and in assay [8] was inactive.

For `Cc1cc(-c2ccc3c(c2)CCN(CCC2CCC(NC(=O)/C=C/c4cccc(Cl)c4)CC2)CC3)on1` (centres undefined), the growth inhibition in assay [1] is 49%; in assay [4], 101% (active). For the same molecule, the inhibition in assay [2] was 16%; in assay [3], -4%. Further, the outcome in assay [5], in assay [6], in assay [7] and in assay [8] was inactive.

With `CC(C)CNCc1cccc(-c2cccc(CN(CCCN3CCN(C)CC3)C(=O)NC3CCCCC3)c2)c1`, the growth inhibition in assay [1] is 84% (active); in assay [4], 100% (active). Further, the inhibition is 16% in assay [2] and 0% in assay [3]. Moreover, the result in assay [5], in assay [6], in assay [7] and in assay [8] was inactive.

As to `CCCOc1ccc(N2C(N)=NC(N)=NC2(C)C)cc1`, the growth inhibition in assay [1] was 2%; in assay [4] it was 97% (active). In addition, the inhibition is 1% in assay [2] and -6% in assay [3]. Besides, the outcome in assay [5], in assay [6], in assay [7] and in assay [8] was inactive.

With `COc1ccc2nccc([C@@H](O)CN3CCC(NC(=O)c4ccc(CN5CCN(c6cccc(C)c6)CC5C)cc4)CC3)c2c1` (some centres undefined), the growth inhibition in assay [1] is 86% (active); in assay [4], 97% (active). Further, the inhibition was 50% (active) in assay [2] and 4% in assay [3]. Further, the result in assay [5], in assay [6], in assay [7] and in assay [8] was inactive.

As for `CNC(=O)c1cnc(Nc2ccc(OCC(O)CN(C)C)cc2)nc1Nc1cccc([N+](=O)[O-])c1` (centres undefined), the growth inhibition is 94% (active) in assay [1] and 100% (active) in assay [4]. The inhibition in assay [2] was 52% (active); in assay [3], -1%. Besides, the result in assay [5], in assay [6], in assay [7] and in assay [8] was inactive.

For `NC(N)=NC(=O)Nc1cc(Cl)c(Cl)c(Br)c1`, the growth inhibition in assay [1] and in assay [4] was 99% (active) in each case. Besides, the inhibition in assay [2] is 16%; in assay [3], -2%. The result in assay [5], in assay [6], in assay [7] and in assay [8] was inactive.

As to `COc1cc(NC(=O)/C=C/c2cc(F)cc(F)c2F)cc(OCCN2CCN(CCN3CCOCC3)CC2)c1`, the growth inhibition in assay [1] was 94% (active); in assay [4], 102% (active). Besides, the values for the inhibition in assay [2] and in assay [3] were 21% and 0%, respectively. Also, the outcome in assay [5], in assay [6], in assay [7] and in assay [8] was inactive.

Turning to `COc1cc(Br)c(NC(=O)Nc2ccc(C(F)(F)F)c(O[C@@H]3CCN(C)C3)c2)cc1OC`, the growth inhibition was 27% in assay [1] and 97% (active) in assay [4]. For the same molecule, the figures for the inhibition in assay [2] and in assay [3] were 10% and -1%, respectively. In addition, the outcome in assay [5], in assay [6], in assay [7] and in assay [8] was inactive.

Turning to `O=C(/C=C/c1cccc2ccccc12)NCCCCCN1CCC(c2c[nH]c3ccccc23)CC1`, the growth inhibition in assay [1] was 6%; in assay [4], 92% (active). The values for the inhibition in assay [2] and in assay [3] were 55% (active) and -1%, respectively. Also, the outcome in assay [5], in assay [6], in assay [7] and in assay [8] was inactive.

In the case of `COc1ccc(Cc2c(C)nc3nc(N)nc(N)c3c2C)cc1OC`, the growth inhibition in assay [1] is -4%; in assay [4], 93% (active). The inhibition in assay [2] was 66% (active); in assay [3], -1%. Besides, the outcome in assay [5], in assay [6], in assay [7] and in assay [8] was inactive.

With `C[C@H](NC(=O)[C@H](Cc1ccccc1)NC(=O)OC(C)(C)C)C(=O)N[C@@H](CC1CCCCC1)C(O)CN` (some centres undefined), the figures for the growth inhibition in assay [1] and in assay [4] were 64% (active) and 96% (active), respectively. Further, the inhibition in assay [2] was -4%; in assay [3] it was -5%. In addition, the result in assay [5], in assay [6], in assay [7] and in assay [8] was inactive.
